# The list is not random: actives were taken first. Their share in the collection is about 5.7%.
# MPTP inh: blocks calcium-induced mitochondrial swelling; isolated mouse mitochondria, Ca2+ swelling absorbance, 30 min; inhibition, % at 10 µM; 360,000 tested, 1.4% active;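 active = inhibition of 50% or more, scaled per plate between neutral and stimulator controls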
# NR3A LBD binder: modulators (binders) of human NR3A ligand-binding domain. AID 1259313. 340,000 tested, 2.5% active. NR3A LBD differential scanning fluorimetry, Tm shift; 0% = protein alone, 100% = glycine-bound protein. Tm shift relative to glycine control, % at 25 µM;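 active = melting temperature shift of at least 10% of the positive control shift, at one fixed dose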
# FAS-TE inh: FAS thioesterase (human) inhibition; recombinant FAS-TE, OMFH fluorogenic substrate, fluorescence endpoint; inhibition, % at 15 µM; 360,000 tested, 0.67% active;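 active = compounds whose normalised, plate-corrected inhibition of enzyme fluorescence in the single-dose primary screen is 50% or more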
# rCAG binder: r(CAG) repeat RNA binding | inhibition, % at 3 µM | TO-PRO-1 dye displacement fluorescence | AID 651821 | 370,000 tested, 1.3% active;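 active = inhibition above the plate cutoff, the mean of all test compounds on that plate plus 3 SD, cut at about 35% in these data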;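 also: higher means more dye released from RNA so lower well fluorescence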
# Myeloid diff 2: compounds promoting myeloid differentiation. 360,000 tested, 1% active. calls only at 10 µM. AID 624256. ER-HoxA9 myeloid progenitors, lysozyme-GFP differentiation, flow cytometry;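 active = normalized GFP-positive differentiation at or above the plate's own cutoff, the solvent-only control mean plus 3 SD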;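 also: cells exposed to compound for four days before flow analysis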
# Myeloid diff CP1: compounds promoting myeloid differentiation; shares compounds with Myeloid diff 2; ER-HoxA9 myeloid progenitors, GFP/Mac1 double-positive flow; calls only; 2,300 tested, 2% active; AID 651706;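 active = share of green or green-and-red cells above 9 and 9% in run 1 or 4 and 3% in run 2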
# GFP autofluor: compound fluorescence in myeloid differentiation counter-screen | ER-HoxA9 myeloid progenitors, no estrogen, GFP autofluorescence flow cytometry; vehicle wells 0%, positive control 100% | fluorescence response, % (test concentration not listed) | shares compounds with Myeloid diff 2 | 2,300 tested, 7.4% active;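 active = over 5% cells positive for green fluorescent reporter, or over 2% positive for both it and APC stain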
# rCAG bind conf: r(CAG) RNA repeat binding, confirmation. TO-PRO-1 dye displacement fluorescence. shares compounds with rCAG binder. 4,300 tested, 70% active. inhibition, % at 3 µM. AID 652065;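 active = inhibition above a per-plate cutoff, the mean inhibition of sample wells plus 3 SD, cut at about 35% in these data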;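 also: loss of TO-PRO-1 fluorescence as compound displaces dye from 1x1 AA loop RNA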
# DNA CAG counter: disrupts DNA CAG TO-PRO-1 complex, flagging rCAG hits. shares compounds with rCAG binder. 4,300 tested, 94% active. inhibition, % at 3 µM. d(CAG) DNA oligo TO-PRO-1 dye displacement, fluorescence;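 active = inhibition above its plate's cutoff, the mean test-well inhibition plus 3 SD, cut at about 4.8% in these data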;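 also: hits displace the dye from DNA and so lower well fluorescence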
# Hits are given with their value; n = inactive; x = no result given; + = active, no number.
SMILES,MPTP inh,NR3A LBD binder,FAS-TE inh,rCAG binder,Myeloid diff 2,Myeloid diff CP1,GFP autofluor,others
CC12Cc3ccc4ccccc4c3C=C1C[N+](C)(C)C2 (configuration not stated),n,n,n,n,n,x,x,
COc1cc(S(=O)(=O)n2ccc(C)n2)c(OC)cc1Cl,n,n,n,n,+,n,n,
COc1cc(C(=O)Nc2c(C(=O)O)[nH]c3ccccc23)cc(OC)c1OC,n,n,n,n,n,x,x,
COC(=O)c1c(NS(=O)(=O)c2cccs2)sc2c1CCCC2,n,n,n,n,n,x,x,
O=C(CCc1ccccc1)N[C@H]1[C@H](OCc2ccccc2)CCC[C@@]12C(=O)N(Cc1ccccc1)c1ccc(-c3ccccn3)cc12,x,x,x,n,x,x,x,
Cn1c(NN)nc2c1c(=O)n(Cc1ccccc1)c(=O)n2C,n,n,n,n,n,x,x,
Cc1ccc(Cn2c(=O)n(Cc3ccco3)c(=O)c3ccccc32)cc1,n,n,n,n,n,n,n,
Cc1ccc(S(=O)(=O)N2CCC(=O)CC2c2ccccc2)cc1 (configuration not stated),n,n,n,n,n,n,n,
O=C(Nc1cccc(S(=O)(=O)N2CCCCCC2)c1)C1CCC1,n,n,n,n,n,n,n,
Cc1ccc(/C=[N+](/C)[O-])cc1,n,n,n,n,n,n,n,
COc1cc2oc(=O)cc(-c3ccc(-c4ccc(C#N)cc4)cc3)c2c(OC)c1OC,n,n,n,n,n,n,n,
CCOC(=O)C1CCN(C(=O)COc2ccc(Cl)cc2Cl)CC1,n,n,n,n,n,n,n,
Cc1ccc(-n2nnnc2C(=Cc2ccc(N(C)C)cc2)c2nnnn2-c2ccc(C)cc2)cc1,n,n,n,n,+,n,n,
Cc1nnc(-c2cccc(Br)c2)c2cn(-c3ccc(Br)cc3)nc12,n,n,n,n,n,x,x,
N#Cc1cn(N2CCCCC2)c(=O)[nH]c1=O,n,n,n,n,n,x,x,
CC(/C=C/c1ccc(N(C)C)cc1)=N/N=C1/NC(=O)CC(C(=O)Nc2ccc(Cl)cc2)S1 (configuration not stated),n,27,n,41,+,n,n,rCAG bind conf=41;DNA CAG counter=14
c1ccc(-n2cc(CN3CCCC3)c(-c3ccc4c(c3)OCO4)n2)cc1,n,n,n,n,n,x,x,
CCOC(=O)c1c(NC(=O)C(C)OC(=O)c2ccc(NC(=O)CC#N)cc2)sc2c1CCCC2 (configuration not stated),n,12,n,n,+,n,n,
COc1ccccc1COc1cccn2c(N(C)C(=O)CCC3CCCC3)c(C)nc12,n,x,n,n,+,n,n,
CCCCOc1ccc(C(O)(CCC)CCN2CCOCC2)cc1 (configuration not stated),n,n,n,n,n,n,n,
COC(=O)c1c(-c2ccccc2)oc2c1C(OCCO)CCC2 (configuration not stated),n,x,n,n,n,x,x,
O=C(Nc1nc(-c2ccccn2)cs1)c1cc2ccccc2o1,n,n,n,n,n,x,x,
COc1ccccc1OCCCCCc1c(C)n[nH]c1C,n,n,n,n,n,x,x,
CCOc1ccc(N/C=C/C(=O)c2ccc(C)cc2)c([N+](=O)[O-])c1,n,n,n,n,n,x,x,
COc1nc(C)ccc1-c1noc(-c2ccccn2)n1,n,n,n,x,n,n,n,
SMILES,MPTP inh,NR3A LBD binder,FAS-TE inh,rCAG binder,Myeloid diff 2,Myeloid diff CP1,GFP autofluor,others
Cc1n[nH]c2c([N+](=O)[O-])c(=O)[nH]c(=O)n12,n,n,n,n,n,x,x,
NNC(=O)c1[nH]c2ccc(Cl)cc2c1-c1ccccc1,n,n,n,n,n,n,n,
NS(=O)(=O)c1ccc(NC(=O)CN2CCCc3ccccc32)cc1,n,n,n,n,+,n,n,
COC(=O)[C@]12C[C@H](CC(=O)NCc3ccc(C)o3)C(=O)N(CCC3=CCCCC3)C1=C[C@H](C(C)C)O[C@@H]2C1CC1,x,x,x,n,x,x,x,
CCC(Oc1nc2ccccc2nc1-c1ccccc1NC(C)=O)C(=O)c1ccccc1 (configuration not stated),n,n,n,n,+,n,n,
Cc1cccc(C(=O)N[C@H](C(=O)Nc2cccc(S(=O)(=O)N3CCCC3)c2)C(C)C)c1,n,n,n,n,n,n,n,
CC(=O)NCC(c1cccs1)S(=O)(=O)c1ccc(F)cc1 (configuration not stated),n,n,n,n,n,x,x,
CCN(C(=O)CO/N=C/c1ccc(OC)cc1OC)c1c(N)n(Cc2ccccc2)c(=O)[nH]c1=O,n,n,n,n,n,x,x,
O=C(CN(Cc1ccco1)C(=O)c1ccccc1)Nc1ccc(Cl)c(Cl)c1,n,n,n,n,n,x,x,
O=C1S/C(=C\c2ccc(N3CCOCC3)o2)C(=O)N1Cc1ccc(F)cc1,n,n,n,x,n,x,x,
CC(=O)C1=C(O)C=C(c2ccco2)CC1c1ccco1 (configuration not stated),n,n,n,n,n,n,n,
COC(=O)c1c(NC(=O)C2(C)Cc3ccccc3C(=O)O2)sc2c1CCCC2 (configuration not stated),n,n,n,n,+,n,n,
C=CS(=O)(=O)N(Cc1ccc(F)cc1)C(=C)C(=O)OC,x,x,x,n,x,x,x,
NC(=O)c1nnsc1-c1ccco1,n,n,n,n,n,x,x,
c1ccc(CN2CC[C@@H](Nc3nccn4ccnc34)C2)cc1,n,x,n,n,n,x,x,
C=CCNC(=S)/N=c1/ccccn1CC,n,n,n,n,n,n,n,
COc1ccc(C(=O)NC(=S)Nc2ccc(S(=O)(=O)Nc3cc(OC)nc(OC)n3)cc2)cc1,n,n,n,58,+,n,n,rCAG bind conf=55;DNA CAG counter=20
CCOc1ccc(OCc2ccc(C(=O)NC(C)(C)C)o2)cc1,n,n,n,n,n,x,x,
O=C(NCC1CCN(C(=O)C(=O)c2cccs2)CC1)c1cccnc1,x,x,x,n,x,x,x,
Cc1ccc2c(nc3s/c(=C\c4ccc(-c5ccccc5C(=O)O)o4)c(=O)n32)c1C,n,n,n,54,n,n,13,rCAG bind conf=89;DNA CAG counter=75
CC1(C)CC(=O)C=C(Nc2ccc(C(=O)O)cc2)C1,n,n,n,n,+,n,n,
O=C(O)COCC(=O)NCc1nc(-c2ccc(C(F)(F)F)cc2)no1,n,n,n,n,n,x,x,

# Screening data deposited in PubChem by several laboratories.
